Test [1] has as its system Zika virus NS2B-NS3 protease (linked construct). The experiment in a line: Primary screen NINDS Rhodamine qHTS for Zika virus inhibitors (AID 1347160). Note: nearly all actives have a fitted effect of over 55% in size. Note: potency is the fitted concentration of half-maximal effect. The following applies: purified NS2B-NS3 protease, Rhodamine110 substrate fluorescence; series mostly up to 57.1 µM. The essentials:
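Aprotinin served as in-plate control. Conditions: 25 nM linked NS2B-NS3, pH 8.0 Tris buffer, titrated compounds, 15 min preincubation and 15 min reaction with 1.5 microM Rhod110 substrate at room temperature.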

Test [2] can be described thus: Vero cells viability qHTS for Zika virus inhibitors (AID 1347167). The following applies: cytotoxicity counter-screen (Zika); series mostly up to 45.9 µM. The method, boiled down:
(§1)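 To flag cytotoxic protease inhibitors, viability is measured by ATP-dependent luminescence (CellTiter Glo) after cells attached overnight receive compound for 24 to 48 hours in DMEM with 4% FBS.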

The nature of test [3]: HepG2 cells viability qHTS for Zika virus inhibitors (AID 1347168). The following applies: Zika counter-screen; series mostly up to 45.9 µM. The method, boiled down: as §1
Test [4] is described as follows: Tertiary RLuc qRT-PCR qHTS assay for Zika virus inhibitors (AID 1347169). Note: top concentration of the series differs between compounds; nearly all actives have a fitted effect of over 55% in size. The following applies: infected Vero cells, reporter luminescence, 48-72 h; series mostly up to 45.9 µM. The essentials:
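Vero cells (1,000 per well) plated overnight at 37 degrees C, treated with compound in DMSO, then infected with recombinant ZIKV-RLuc (Cambodian) at MOI 1-2 for 48-72 hrs. Live-cell Renilla luciferase substrate added; luminescence read after 1-1.5 hrs.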

Test [5] deals with Lysine-specific demethylase 5B (Homo sapiens) (UniProt Q9UGL1). The experiment in a line: Optimization screen for KDM5B Histone Demethylases FDH coupled qHTS against the LOPAC library (AID 1347166). The following applies: KDM5B demethylation, FDH-coupled NADH fluorescence (FDH is formaldehyde dehydrogenase); series mostly up to 57.5 µM. The essentials: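 KDM5BDeltaAP (200nM final) in 50mM HEPES pH 7.5, 0.01% Tween-20 was preincubated with compound for 10 min at room temperature. A substrate mix of 12.5uM H3K4Me3, 25uM a-ketoglutarate, ascorbate, Fe2+, NAD+ and formaldehyde dehydrogenase was then added. NADH fluorescence (340/450 nm) was read initially and after 30 min.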

Here are results for 26 compounds from PubChem BioAssay (NCATS).

Inconclusive results are not listed. A call without a number means that no potency is given here. Calls of active or inactive are those of the source. Calls come from the whole dose curve; as a rule, active = well fitted curve in the direction sought with a large enough effect; inconclusive = small, poorly fitted or top-dose-only effect, or another doubt; inactive = no such curve, though single readings can be large; an effect the other way counts as inactive or inconclusive.

Chain of Lysine-specific demethylase 5B (Homo sapiens) (Q9UGL1 whole entry, looked up): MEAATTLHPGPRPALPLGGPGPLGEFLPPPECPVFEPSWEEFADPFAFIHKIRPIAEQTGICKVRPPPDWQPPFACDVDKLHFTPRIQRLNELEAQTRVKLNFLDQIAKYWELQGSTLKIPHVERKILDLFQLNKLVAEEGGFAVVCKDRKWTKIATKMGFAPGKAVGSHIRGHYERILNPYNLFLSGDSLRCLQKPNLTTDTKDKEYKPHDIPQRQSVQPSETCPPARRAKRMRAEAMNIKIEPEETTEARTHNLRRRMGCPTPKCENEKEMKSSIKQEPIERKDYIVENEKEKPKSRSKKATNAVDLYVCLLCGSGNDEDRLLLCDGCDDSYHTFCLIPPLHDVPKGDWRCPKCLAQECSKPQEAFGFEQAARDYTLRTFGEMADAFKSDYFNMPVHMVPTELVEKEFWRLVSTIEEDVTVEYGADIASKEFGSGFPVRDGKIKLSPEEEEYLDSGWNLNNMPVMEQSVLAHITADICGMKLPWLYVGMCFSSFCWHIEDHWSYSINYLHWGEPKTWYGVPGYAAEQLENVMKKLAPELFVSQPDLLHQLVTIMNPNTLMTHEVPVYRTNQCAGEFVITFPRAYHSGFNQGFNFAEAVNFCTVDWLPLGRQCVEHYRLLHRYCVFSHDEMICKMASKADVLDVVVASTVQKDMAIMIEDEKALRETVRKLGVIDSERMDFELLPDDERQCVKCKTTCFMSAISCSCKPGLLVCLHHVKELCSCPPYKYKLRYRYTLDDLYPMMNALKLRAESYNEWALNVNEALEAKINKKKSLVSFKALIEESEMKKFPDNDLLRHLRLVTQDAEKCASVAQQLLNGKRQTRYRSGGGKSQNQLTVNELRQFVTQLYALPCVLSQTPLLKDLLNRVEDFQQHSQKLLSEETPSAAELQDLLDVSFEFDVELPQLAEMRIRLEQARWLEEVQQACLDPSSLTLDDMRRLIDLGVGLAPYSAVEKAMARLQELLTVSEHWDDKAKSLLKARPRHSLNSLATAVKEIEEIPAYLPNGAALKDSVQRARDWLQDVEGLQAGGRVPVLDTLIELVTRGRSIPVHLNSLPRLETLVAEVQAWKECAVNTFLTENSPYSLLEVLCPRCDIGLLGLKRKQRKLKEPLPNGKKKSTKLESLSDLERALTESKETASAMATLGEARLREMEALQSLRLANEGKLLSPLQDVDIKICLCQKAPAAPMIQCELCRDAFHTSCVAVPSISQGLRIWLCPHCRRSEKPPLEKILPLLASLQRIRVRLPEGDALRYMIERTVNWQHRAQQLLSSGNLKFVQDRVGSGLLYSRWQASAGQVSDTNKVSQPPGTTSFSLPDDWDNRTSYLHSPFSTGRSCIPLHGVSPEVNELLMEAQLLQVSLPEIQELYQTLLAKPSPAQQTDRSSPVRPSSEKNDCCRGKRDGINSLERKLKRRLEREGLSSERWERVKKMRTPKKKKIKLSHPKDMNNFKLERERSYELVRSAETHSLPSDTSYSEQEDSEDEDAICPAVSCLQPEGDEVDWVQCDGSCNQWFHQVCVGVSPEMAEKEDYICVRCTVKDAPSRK

Turning to `C/C=C(\C)C(=O)OC1C[C@@]2(COC(C)=O)O[C@H]2/C=C\[C@@]2(C)O[C@@H]2[C@H]2OC(=O)C(COC(C)=O)=C12` (some centres undefined), in test [1], the Potency entry is “inactive”.

Take `CN(C)CC1CCn2c(c(C3=C(c4cn(C)c5ccccc45)C(=O)NC3=O)c3ccccc32)C1` (centres undefined): the Potency result in test [1] was “inactive”.

For the compound `CC1(C)CCCC2(C)C1C(OC(=O)/C=C/C=C/C=O)C=C1COC(=O)C12O` (centres undefined), the Potency result in test [1] is “inactive”.

On to `Cc1cccc(N2CCN(C(=O)c3cc(S(=O)(=O)N(C)C)ccc3N3CCCC3)CC2)c1C`, for which the Potency entry in test [1] was “inactive”.

`CC1=C(c2ccc(NC(=O)c3c(F)cccc3F)cc2)CN(c2nccs2)CC1`: in test [1], the Potency result is “inactive”.

Take `C=C1C(=O)O[C@H]2C1CCC(C)=C1C(=O)C=C(C)[C@@]12O` (some centres undefined): the Potency result in test [1] was “inactive”.

For `CCN1CCC[C@@H]1CNC(=O)c1ccc2c(c1)NC(=O)c1cccc(C)c1S2`, the Potency result in test [1] was “inactive”.

For the compound `C/C=C(/C)C(=O)OC1C=C2C3C(C)C(C)C(OC(=O)C(C)C(C)O)CC3(C)CCC2(C)C2(C)CC(OC(C)=O)C3C(C)(C)C(O)C(=O)CC3(C)C12` (centres undefined), the Potency result in test [1] is “inactive”.

With `O=C(Nc1ncc([N+](=O)[O-])s1)c1ccccc1O`, in test [1], the Potency was 22.4 µM (active).

Take `CCC(CC)(NC(=O)C(C)C)C(=O)N[C@@H](CCCN=C(N)N)C(=O)NC1(C(=O)NC(c2ccc(F)cc2)c2ccc(F)cc2)CCCC1`: the Potency entry in test [1] and in test [4] was “inactive” throughout. Also, the compound was classed as inactive in test [2] and in test [3].

Consider `C=C1C(=O)OC2CC(C)C(CCC(C)O)=CCC12` (centres undefined), for which the Potency entry in test [1] was “inactive”.

With `Cc1nc2cc(C(=O)NCc3ccccn3)nn2c(C)c1Cc1cccc(Cl)c1`, the Potency result in test [1] was “inactive”.

On to `CC(C)c1ccccc1OC(=O)NCCc1ccc2ccccc2c1`, for which, in test [1], the Potency entry is “inactive”.

For the compound `CC(C)c1ccc(-c2cc(=O)c3ccccc3o2)cc1`, the Potency entry in test [1] is “inactive”.

Consider `COc1cc(CCO)ccc1O[C@@H]1O[C@H](CO)[C@@H](O)[C@H](O)[C@H]1O`, for which the Potency result in test [1] is “inactive”.

For the compound `COc1ccccc1S(=O)(=O)Nc1ccc2c(c1)CN(C)C(=O)N2`, in test [1], the Potency entry was “inactive”.

In the case of `CN[C@H]1CC[C@@H](c2ccc(Cl)c(Cl)c2)c2ccccc21`, the compound was called inactive in test [5].

For the compound `COc1ccc(N(C(=O)Nc2c(C)cccc2C)c2cc(Nc3ccc(N4CCN(C)CC4)cc3)ncn2)c(OC)c1`, the Potency entry in test [1] was “inactive”.

Consider `CCOc1ccc(S(=O)(=O)N2CCCCCC2)c2ccccc12`, for which the Potency result in test [1] was “inactive”.

Regarding `CC(=O)NC[C@H]1CN(c2ccc(N3CCSCC3)c(F)c2)C(=O)O1`, the Potency result in test [1] is “inactive”.

As for `COc1ccc(-n2c(SCCCN3C(=O)c4cccc5cccc(c45)C3=O)nnc2-c2ccncc2)cc1`, in test [1], the Potency result is “inactive”.

`O=c1[nH]c2cccc(N3CCN(Cc4ccc(-c5ccccc5)cc4)CC3)c2o1`: in test [1], the Potency result was “inactive”.

On to `C/C=C(\C)C(=O)OC1C=C(C)CC(OC(=O)c2ccc(O)cc2)C2C1(C)CCC2(O)C(C)C` (centres undefined), for which, in test [1], the Potency entry was “inactive”.

`O=C(Nc1cccc2cccnc12)c1ccc(N2C(=O)[C@@H]3C4C=CC(C4)[C@@H]3C2=O)cc1`: in test [1], the Potency entry is “inactive”.

Consider `COc1cc(-n2cnc3cc(-c4ccc(Cl)cc4)sc3c2=O)ccc1OCCN1CCCC1`, for which the Potency entry in test [1] was “inactive”.

As to `O=C(NS(=O)(=O)c1ccc(Br)s1)c1ccc(Cl)cc1Cl`, the Potency result in test [1] is “inactive”.
